Shown are actives, neighbours in structure and some others; about 19% of the full set was active somewhere.
IL1B secr inh = blocks inflammasome-driven IL-1 beta release; THP-1 LPS/ATP IL-1B secretion, AlphaLISA, 16 h; stronger effect = lower value; activity change, % at 57.5 µM; 4.7% of 360,000 active; in the data active = activity change below about -50%; inconclusive = mostly about -30% to -49%
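THP-1 cells pretreated 1 hr with compounds (up to 57.5 uM final), then stimulated with LPS (250 ng/mL final) plus ATP (1.25 mM final); secreted IL-1B measured by AlphaLISA after 16 hr, decreased signal indicating inhibition.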
TDP1 cell CPT = growth inhibition of DT40 Tdp1-/-;hTDP1 cells with camptothecin (screen for TDP1 inhibitors). Potency, µM (doses to about 46.2 µM), for the others: at the top dose activity change, negative = growth inhibition, usual class: inhibitors. 12% of 420,000 active. AID 686979. chicken DT40 Tdp1-/-;hTDP1 cells + 20 nM CPT, ATP luminescence, 48 h; note: potency is the fitted concentration of half-maximal effect; nearly all actives have a fitted effect of over 55% in size
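Cell growth measured by CellTiter-Glo luminescence after a minimum 48 h, 37 C compound exposure with 20 nM CPT in Tdp1-knockout DT40 cells stably expressing hTDP1, seeded 400/well; qHTS titration format.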
HT1080 IDH1KD tx = HT-1080 IDH1 knockdown cell toxicity (counter line); HT-1080 IDH1 knockdown viability, ATP luminescence, 48 h; 2% of 360,000 active; Potency, µM (titrated, usually from 46.1 µM), for inactives: at the top dose activity, negative = toxicity, most hits filed as cytotoxic; AID 686971;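 note: potency is the fitted concentration of half-maximal effect; 0% = DMSO wells and -100% = cell-free medium wells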
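Viability of IDH1-knockdown HT-1080 fibrosarcoma cells was assessed by CellTiter-Glo after 48 h at 37 °C with titrated compound; concentration-effect curves were classified by fit quality and response size.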
HT1080NT lethal = kills 2HG-producing HT-1080-NT fibrosarcoma cells; 1.6% of 360,000 active; HT-1080-NT fibrosarcoma viability, CellTiter-Glo ATP luminescence, 48 h; AID 686970; Potency, µM (titrated, usually from 46.1 µM), inactives show at the highest dose activity, negative = less viability, hits mostly cytotoxic;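 note: NT is the 2HG producing partner of a matched IDH1 knockdown line; potency is the fitted concentration of half-maximal effect; 0% = DMSO-treated cells and -100% = media-only wells without cells; nearly all actives have a fitted effect of over 55% in size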
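Viability of the 2HG-overproducing fibrosarcoma line after 48 hours of compound exposure at 37 degrees C was determined by luminescence with CellTiter-Glo, and concentration-effect curves were then fitted and categorized.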
DT40 TDP1 no CPT = qHTS for Inhibitors of human tyrosyl-DNA phosphodiesterase 1 (TDP1): qHTS in cells in absence of CPT | Potency, µM (highest dose often 46.2 µM), without a hit: at the top dose activity change, negative = growth inhibition, usual class: inhibitors | 15% of 420,000 active | DT40 Tdp1-/- hTDP1 cells, no CPT, ATP luminescence, 48 h; note: potency is the fitted concentration of half-maximal effect; nearly all actives have a fitted effect of over 55% in size
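Cells were dispensed at 400 per well, compounds added by pin tool, plates incubated ≥48 hr at 37 °C, then CellTiter-Glo added for 30 min at room temperature before luminescence reading. Line: DT40 Tdp1-/- complemented with hTDP1; camptothecin omitted.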
An asterisk follows results filed as active; ? = inconclusive; . = not tested or not shown; [ ] = another dose, or the depositor's remark. Unless noted, calls come from the whole dose curve; as a rule, active = well fitted curve in the direction sought with a large enough effect; inconclusive = small, poorly fitted or top-dose-only effect, or another doubt; inactive = no such curve, though single readings can be large; an effect the other way counts as inactive or inconclusive. Unless noted, % is set by controls: 0 for no effect and ±100 for the full control effect.

SMILES	IL1B secr inh	TDP1 cell CPT	HT1080 IDH1KD tx	HT1080NT lethal	DT40 TDP1 no CPT
CC1CN(C(=S)Nc2ccc(F)cc2F)CC(C)O1 (stereo not given)	0.0	9.2%	3.6%	5.8%	6.2%
CCCc1ccc(S(=O)(=O)N(C)S(=O)(=O)c2ccc(F)cc2)cc1	-4.7	-19.7%	1.5%	16.3%	0.4%
CC(NC(=O)c1ccc(F)cc1)c1ccccc1 (stereo not given)	4.9	-0.8%	6.6%	9.8%	-0.4%
COc1cc2[nH]c(=S)nc(NC3CCCCCC3)c2cc1OC	-139.3*	?	?	?	?
COc1ccc(S(=O)(=O)N2CCOCC2)cc1NC(=O)[C@@H]1CCCN1C(=O)c1cccs1	14.9	-1.6%	4.9%	3.5%	-13.5%
O=C(NN=Cc1ccc(O)cc1O)c1ccccc1NS(=O)(=O)c1cccs1	196.0	?	?	?	20.6µM*
Cc1cc(C(=O)NCc2cccs2)c(C)o1	-12.1	25.9µM*	-14.7%	-1.9%	18.4µM*
CCNc1ncc2nc(-c3cccc(C#N)c3)c(=O)n(C)c2n1	.	3.8%	.	.	-4.2%
Cc1ccc([N+](=O)[O-])cc1N/C=C1\CCCCC1=O	-8.0	?	12.3%	4.3%	?
O=C1NC(=O)C(=Cc2ccccc2[N+](=O)[O-])S1	?	?	?	20.6µM*	20.6µM*
CCOC(=O)N1C(=O)[C@@](c2ccc(Cl)cc2)(C(C)C)N1C(=O)OCC	-112.8*	20.6µM*	?	?	?
CCc1cccc(C)c1NC(=S)NCc1ccc2[nH]c(C)cc2c1	-29.5	23.1µM*	-16.8%	0.9%	18.4µM*
COc1ccccc1NC(=O)/C(C#N)=C/C=C/c1ccco1	22.9	1.3µM*	1.41µM*	1.78µM*	1.16µM*
Nc1ccccc1C(=O)C[C@H](N)C(=O)O	8.1	-2.8%	-2.5%	3.1%	-11.7%
Cc1ccc(CN2C(=O)c3ccccc3C2c2nnnn2C(C)C)cc1 (stereo not given)	15.5	-5.6%	12.8%	9.1%	-27.3%
CCOc1ccc(-c2cc(C(=O)Nc3ccc(NC(C)=O)cc3)no2)cc1	.	1.3%	.	.	-3.6%
O=C(OCc1ccccn1)c1ccc(COc2ccc3ccccc3c2)o1	2.7	?	3.0%	7.2%	?
O=S(=O)(NCc1ccccc1)c1ccc2[nH]c3c(c2c1)CCCCC3	.	?	.	.	20.6µM*
COc1cccc(NC(=O)Cn2c(=O)n(CC(=O)NCc3ccc(C)cc3)c(=O)c3sccc32)c1	.	?	.	.	-24.7%
C[C@H]1CCCCO[C@@H](CN(C)S(=O)(=O)c2ccc(F)cc2)[C@@H](C)CN([C@@H](C)CO)C(=O)c2cc(NC(=O)Nc3ccc4c(c3)OCO4)ccc2O1	-27.3	18.4µM*	-3.7%	-4.7%	9.2µM*
O=C(Nc1ccc(-c2nc3ccccc3[nH]2)cc1)c1ccco1	-14.7	14.6µM*	-14.4%	?	14.6µM*
O=C(COC(=O)Cc1ccc(S(=O)(=O)N2CCCCC2)s1)Nc1ccc2c(c1)OCO2	4.6	4.8%	-1.8%	6.6%	3.4%
CCOC(=O)c1ccc(NC(=O)CCc2nnc3ccc(N4CCCC4)nn23)cc1	1.9	25.9µM*	0.0%	-5.5%	?
CC(C)(C)c1ccc(C(=O)Nc2ccc(O)c3c(=O)cc(-c4cccc(Cl)c4)oc23)cc1	14.6	5.8µM*	1.1%	7.7%	7.31µM*
CC1CCN(c2c(NCC3CCC(C(=O)NCCC4=CCCCC4)CC3)c(=O)c2=O)CC1 (stereo not given)	-17.3	18.4µM*	11.9%	17.4%	?
SMILES	IL1B secr inh	TDP1 cell CPT	HT1080 IDH1KD tx	HT1080NT lethal	DT40 TDP1 no CPT
Cc1ccc(Cl)cc1NC(=O)c1cc2ccccc2cc1O	-89.6*	2.59µM*	?	4.11µM*	2.91µM*
O=C(CCNC(=O)c1ccco1)NCCN1C(=O)S/C(=C\c2ccc(F)cc2)C1=O	-28.2	?	-6.7%	-1.5%	?
Cc1cc(=O)[nH]c(N/N=C/c2ccccc2Cl)n1	-13.5	-21.1%	-0.1%	10.0%	?
CC1(C)CC(=Cc2ccccc2[N+](=O)[O-])C(=O)c2ccccc21	-12.7	-29.7%	2.0%	-6.0%	16.4µM*
COCCn1c(C)cc(/C=C(\C#N)C(=O)OCC(=O)Nc2ccc(S(N)(=O)=O)cc2)c1C	26.2	-22.1%	-14.6%	0.5%	-23.9%
CC(=O)NNc1cc(C)nc(N)n1	8.5	3.0%	3.8%	9.9%	5.1%
Cc1ccccc1C(=O)c1ccccc1C(=O)c1ccccc1	-1.1	?	1.6%	-1.2%	16.4µM*
Cc1cc(C)cc(NC(=O)CN2CCc3cc4c(cc3C2C)OCCCO4)c1 (stereo not given)	-11.6	?	-1.1%	-0.2%	?
NC(=O)C1(N2CCCCC2)CCN(C2CC(=O)N(Cc3cccs3)C2=O)CC1 (stereo not given)	-10.4	17.2%	3.4%	15.8%	-4.4%
CCCCN(CCC(=O)O)c1ccc(/C=C/c2ccnc3ccccc23)cc1	.	5.62µM*	.	.	15.8µM*
CC(C)Oc1ccc(Nc2ncnc3ccccc23)cc1	-153.6*	?	1.5%	-1.7%	?
CCC(Sc1nc2sc(C(=O)OC)c(C)c2c(=O)n1N)C(=O)N(CC)CC (stereo not given)	9.2	?	5.9%	4.3%	13µM*
COC(=O)c1scc(-c2ccc(C)cc2)c1S(=O)(=O)Nc1cc(C)c(Cl)cc1OC	.	4.61µM*	.	.	23.1µM*
CCCCc1cc(=O)oc2c(C)c(OCC(=O)N3C[C@H]4C[C@@H](C3)c3cccc(=O)n3C4)ccc12	-6.1	?	0.2%	-0.4%	-19.9%
O=C(CSC1=NS(=O)(=O)c2cc(F)ccc2N1)NCc1ccccc1Cl	0.5	6.9%	-0.2%	-0.8%	-22.9%
Cc1cnc(C)c(N2CCN(Cc3nc(-c4ccc(C)o4)oc3C)CC2)n1	21.1	-19.7%	0.1%	-2.2%	?
CCNc1ccc(C(=O)OCC(=O)N(Cc2ccccc2)C(C)(C)C)cc1[N+](=O)[O-]	10.3	14.6µM*	14.5%	14.5%	?
CC1(NC(=O)CSc2nnc(-c3c[nH]c4ccccc34)n2C2CC2)CCS(=O)(=O)C1 (stereo not given)	4.4	-9.7%	9.3%	12.7%	-17.5%
C[C@@H]1CCCCO[C@@H](CN(C)S(=O)(=O)c2ccc(F)cc2)[C@@H](C)CN([C@H](C)CO)C(=O)c2cc(NC(=O)c3ccccc3)ccc2O1	-0.7	?	-8.3%	-21.2%	?
COC(=O)c1cc(Br)c(=O)n(Cc2ccc3c(c2)OCO3)c1	-8.6	-1.8%	-8.8%	-18.4%	?
O=C(O)CSc1nc2c(c(C(F)(F)F)n1)CCc1ccccc1-2	11.2	-5.7%	-6.9%	-6.3%	-9.1%

High-throughput results from PubChem BioAssay.
